Experimental data reported in the supplement of paper PMC11383364.
Values joined by “and” are separate entries in the source; they are usually repeats but may differ in a detail not shown here. Equal values may be shown once.

system: SUM149; assay: percent difference in area under dose-response curve of relative cell number, RPMI vs HPLM; higher = drug relatively more effective in HPLM than RPMI (negative = less effective in HPLM); conditions: treatment time: 72 h; dose range: 10-point, 1 nM to 20 µM; media compared: RPMI vs HPLM

Row | SMILES | percent difference in area under dose-response curve
1 | CS(=O)(=O)CCNCc1ccc(-c2ccc3ncnc(Nc4ccc(OCc5cccc(F)c5)c(Cl)c4)c3c2)o1 [Lapatinib_Ditosylate] | -5.86%
2 | O=C(Nc1c[nH]nc1-c1nc2ccc(CN3CCOCC3)cc2[nH]1)NC1CC1 | -10.6%
3 | CN1CCN(CCOc2cc(OC3CCOCC3)c3c(Nc4c(Cl)ccc5c4OCO5)ncnc3c2)CC1 [Saracatinib] | 14.3%
4 | O=C(O[C@@H]1Cc2c(O)cc(O)cc2O[C@@H]1c1cc(O)c(O)c(O)c1)c1cc(O)c(O)c(O)c1 [_Epigallocatechin_gallate] | 3.46%
5 | C#Cc1cccc(Nc2ncnc3cc(OCCOC)c(OCCOC)cc23)c1 [Erlotinib_HCl] | -0.149%
6 | CC(C)(C)c1cc(C(=O)C(C#N)=NNc2cccc(Cl)c2)no1 | -6.64%
7 | CCCCC[C@H](CC(=O)NO)C(=O)N[C@H](C(=O)N1CCC[C@H]1CO)C(C)C [Actinonin] | 1.68%
8 | COc1cc2c(cc1O)CC[C@@H]1[C@@H]2CC[C@]2(C)[C@@H](O)CC[C@@H]12 [2Methoxyestradiol] | -12%
9 | c1cc(-c2cnn3cc(-c4ccc(OCCN5CCCCC5)cc4)cnc23)ccn1 [Dorsomorphin] | -2.35%
10 | O=c1cc(-c2cccc3c2Sc2ccccc2S3)oc(N2CCOCC2)c1 | 4.24%
11 | CC[C@]1(O)C[C@H]2CN(CCc3c([nH]c4ccccc34)[C@@](C(=O)OC)(c3cc4c(cc3OC)N(C=O)[C@H]3[C@@](O)(C(=O)OC)[C@H](OC(C)=O)[C@]5(CC)C=CCN6CC[C@]43[C@@H]65)C2)C1 [Vincristine] | -16.7%
12 | CC(=O)O[C@@]12CO[C@@H]1C[C@H](O)[C@@]1(C)C(=O)[C@H](O)C3=C(C)[C@@H](OC(=O)[C@H](O)[C@@H](NC(=O)OC(C)(C)C)c4ccccc4)C[C@@](O)([C@@H](OC(=O)c4ccccc4)[C@H]21)C3(C)C [Docetaxel] | -42.7%
13 | CC(=O)[C@]1(O)Cc2c(O)c3c(c(O)c2[C@@H](O[C@H]2C[C@H](N)[C@H](O)[C@H](C)O2)C1)C(=O)c1ccccc1C3=O [Idarubicin_HCl] | -49.3%
14 | Clc1ccc(Nc2nnc(Cc3ccncc3)c3ccccc23)cc1 [Vatalanib_2HCl] | -4.56%
15 | CN1CCN(c2ccc3nc(-c4c(N)c5c(F)cccc5[nH]c4=O)[nH]c3c2)CC1 [Dovitinib] | -0.391%
16 | Cc1cc(Nc2cc(N3CCN(C)CC3)nc(Sc3ccc(NC(=O)C4CC4)cc3)n2)n[nH]1 | -14.9%
17 | COC(=O)Nc1ccc(-c2nc(N3CCOCC3)c3cnn(C4CCN(C(=O)OC)CC4)c3n2)cc1 | 0.775%

Row | SMILES | percent difference in area under dose-response curve
18 | C=CC(=O)Nc1cccc(Nc2nc(Nc3ccc(NC4CN(CCF)C4)cc3OC)ncc2C(F)(F)F)c1 | 10.4%
19 | COc1c(C)cnc(Cn2cnc3c(Cl)nc(N)nc32)c1C | -26.2%
20 | C[C@]1(O)C[C@@H](c2nc(-c3ccc4ccc(-c5ccccc5)nc4c3)c3c(N)nccn32)C1 [Linsitinib] | 1.93%
21 | COc1cc2ncnc(Nc3ccc(F)c(Cl)c3)c2cc1NC(=O)/C=C/CN1CCCCC1 [Dacomitinib] | -9.71%
22 | C#Cc1cccc(Nc2ncnc3cc(OC)c(OCCCCCCC(=O)NO)cc23)c1 | 8.57%
23 | C/C=C1\NC(=O)[C@H]2CSSCC/C=C/[C@H](CC(=O)N[C@H](C(C)C)C(=O)N2)OC(=O)[C@H](C(C)C)NC1=O [Romidepsin] | -30.5%
24 | Nc1ncn([C@@H]2O[C@H](CO)[C@@H](O)[C@H]2O)c(=O)n1 [Azacitidine] | -13.8%
25 | Cn1c(=O)c(F)c(Nc2ccc(I)cc2F)c2c(=O)n(C[C@@H](O)CO)cnc21 | -12.9%
26 | CC1(COc2ccc3c(c2)ncn3-c2ccc3cccc(N4CCC(N)CC4)c3n2)COC1 [Crenolanib] | -11.6%
27 | C=CC(=O)Nc1cc(Nc2nccc(-c3cn(C)c4ccccc34)n2)c(OC)cc1N(C)CCN(C)C | 1.9%
28 | Cc1nccn1-c1ccc(Sc2cccc(C3(C(N)=O)CCOCC3)c2)cc1 | -9.07%
29 | C=CC(=O)Nc1cccc(Oc2nc(Nc3ccc(N4CCN(C)CC4)cc3OC)ncc2Cl)c1 | 3.23%
30 | Cc1ccccc1C(C(=O)NC1CCCC1)N(C(=O)Cn1cnc2ccccc21)c1cccc(F)c1 (centres undefined) | -1.67%
31 | COc1ccccc1-c1cc(Nc2cccc(CS(N)(=O)=O)c2)ncn1 | -3.21%
32 | C=CCNC1=C2C[C@@H](C)C[C@H](OC)[C@H](O)[C@@H](C)/C=C(\C)[C@H](OC(N)=O)[C@@H](OC)/C=C\C=C(/C)C(=O)NC(=CC1=O)C2=O | -27.6% and -16.3%
33 | CC(=O)O[C@H]1C(=O)[C@@]2(C)[C@H]([C@H](OC(=O)c3ccccc3)[C@]3(O)C[C@H](OC(=O)[C@H](O)[C@@H](NC(=O)c4ccccc4)c4ccccc4)C(C)=C1C3(C)C)[C@]1(OC(C)=O)CO[C@@H]1C[C@@H]2O [Paclitaxel] | -45.1%
34 | Nc1cc(C(F)(F)F)c(-c2cc(N3CCOCC3)nc(N3CCOCC3)n2)cn1 | -2.14%
